# Results: PubChem BioAssay (NCATS)
# Records with an inconclusive call do not appear. A number with no mark means an inactive call. Active and inactive are the calls of the source. The call rests on the fitted dose curve.
# Assay: Validation screen for inhibitors of Lassa infection (AID 463096)
# Settings: Lassa virus infection, cell-based; series mostly up to 46.1 µM; activity change, negative = inhibition: at the top concentration
# On the % scale 0 is the no-effect control and ±100 the full control effect; potency means the concentration at half of the fitted maximal effect.
Structure (SMILES),"activity change, negative = inhibition",Potency
O=C1N(c2ccccc2)c2ccccc2C1(Cc1ccncc1)Cc1ccncc1,-4.48%,–
CCCCNc1c(C(=O)OCC)c(C)nc2c1cnn2CC,-16.3%,–
O=C(CCCN1CCC(O)(c2cccc(C(F)(F)F)c2)CC1)c1ccc(F)cc1,-37.3%,–
CCCCCN(CCCCC)C(=O)C(CCC(=O)O)NC(=O)c1ccc(Cl)c(Cl)c1 (stereo unspecified),-19%,–
Nc1c2c(nc3ccccc13)CCCC2O (stereo unspecified),-11.4%,–
Cc1ccc(C(=O)Nc2ccc(S(=O)(=O)O)c3cc(S(=O)(=O)O)cc(S(=O)(=O)O)c23)cc1NC(=O)c1cccc(NC(=O)Nc2cccc(C(=O)Nc3cc(C(=O)Nc4ccc(S(=O)(=O)O)c5cc(S(=O)(=O)O)cc(S(=O)(=O)O)c45)ccc3C)c2)c1,-19.5%,–
COc1ccccc1N1CCN(CC(O)COc2cccc3ccccc23)CC1 (stereo unspecified),-37.9%,–
CCCCNc1cc(C(=O)O)cc(S(N)(=O)=O)c1Oc1ccccc1,-28.3%,–
C[C@]12CCC(=O)C=C1CC[C@@H]1[C@@H]2C(=O)C[C@@]2(C)[C@H]1CC[C@]2(O)C(=O)CO,31.1%,–
COc1nc(C)nc(Cl)c1NC1=NCCN1,7.52%,–
COc1ccc(CCN(C)CCCC(C#N)(c2cc(OC)c(OC)c(OC)c2)C(C)C)cc1OC (stereo unspecified),-4.33%,–
CCCN(CCC)C(=O)C(CCC(=O)O)NC(=O)c1ccccc1 (stereo unspecified),0.851%,–
C[n+]1cc2c3c(ccc2c2ccc4cc5c(cc4c21)OCO5)OCO3,–,2 µM (active)
Cc1ccc(/C(=C\CN2CCCC2)c2ccccn2)cc1,-46%,–
CCN(CC)CCOCCOC(=O)C1(c2ccccc2)CCCC1,-27%,–
CC(=O)OCC1=C(C(=O)O)N2C(=O)[C@@H](NC(=O)CSc3ccncc3)[C@H]2SC1,30.4%,–

Structure (SMILES),"activity change, negative = inhibition",Potency
CC1=C(CC(=O)O)c2cc(F)ccc2/C1=C\c1ccc(S(C)=O)cc1 (stereo unspecified),-14.5%,–
CN(C)C/C=C(/c1ccc(Br)cc1)c1cccnc1,-28.8%,–
OCCN1CCN(CCCN2c3ccccc3C=Cc3ccccc32)CC1,–,inactive
C=CCc1ccccc1OCC(O)CNC(C)C (stereo unspecified),14.9%,–
CN(C)CCN(Cc1cccs1)c1ccccn1,56.6%,–
C(=C\c1ccccc1)/CN1CCN(C(c2ccccc2)c2ccccc2)CC1,-22.7%,–
c1cc(CN2CCCCC2)cc(OCCCNc2nc3ccccc3s2)c1,-47.7%,–
CNCCC(Oc1ccccc1OC)c1ccccc1 (stereo unspecified),-10.8%,–
CCn1ccnc1CC1COc2ccccc2O1 (stereo unspecified),11.7%,–
O=C(Nc1ccc([N+](=O)[O-])cc1Cl)c1cc(Cl)ccc1O,–,5.01 µM (active)
CC(C)NCC(O)COc1ccc(COCCOC(C)C)cc1 (stereo unspecified),-2.19%,–
NCCc1cnc[nH]1,4.44%,–
CC(C(O)c1ccc(O)cc1)N1CCC(Cc2ccccc2)CC1 (stereo unspecified),-45.1%,–
CN1CCC(=C2c3ccccc3CC(=O)c3sccc32)CC1,-29%,–
O=C(O)CN(CCOCCOCCN(CC(=O)O)CC(=O)O)CC(=O)O,4.67%,–
